Experimental data taken from PubChem BioAssay (NCI).
Compounds without any hit were thinned out: in the full panel of roughly 79,000, 15% have a hit. Unmarked numbers belong to inactive results. Activity calls are given as the source filed them. Rule as the data show it: active = growth inhibition above about 70%; inactive = the rest.

Experiments:
[1] = NCI Yeast Anticancer Drug Screen. Data for the rad50 strain (AID 155);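 also: 0% = growth of vehicle-only cultures of the same strain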; conditions: S. cerevisiae rad50 strain growth inhibition; at 50.0 µM; active compounds read high
Outline: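 Genetically altered yeast (DNA repair pathway); compound treatment; growth inhibition vs vehicle ctrl.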

[2] = NCI Yeast Anticancer Drug Screen. Data for the mec2-1 strain (AID 157); conditions: S. cerevisiae mec2-1 strain, at 50.0 µM, active compounds read high
Outline: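 Yeast mec2-1 mutant treated with compound. Readout: growth inhibition vs vehicle controls.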

[3] = NCI Yeast Anticancer Drug Screen. Data for the sgs1 mgt1 strain (AID 161);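 also: 0% = growth of cultures given vehicle only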; conditions: S. cerevisiae sgs1 mgt1 strain, at 50.0 µM, active compounds read high
Outline: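 Genetically altered yeast, compound exposure, growth inhibition relative to vehicle.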

[4] = NCI Yeast Anticancer Drug Screen. Data for the cln2 rad14 strain (AID 165);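 also: 0% = growth equal to vehicle treated cultures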; conditions: S. cerevisiae cln2 rad14 strain, at 50.0 µM, active compounds read high
Outline: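 cln2 rad14 yeast strain; compound exposure; growth inhibition read vs vehicle controls.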

[5] = NCI Yeast Anticancer Drug Screen. Data for the bub3 strain (AID 167); conditions: S. cerevisiae bub3 mutant strain, at 50.0 µM, active compounds read high
Outline: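 Yeast carrying a defined mutation is treated with each compound, and growth is compared with that of vehicle-exposed cells to give inhibition.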

[6] = NCI Yeast Anticancer Drug Screen. Data for the mlh1 rad18 strain (AID 175); conditions: S. cerevisiae mlh1 rad18 strain growth inhibition; at 50.0 µM; active compounds read high
Outline: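 Yeast w/ defined DNA-repair lesions; compound exposure; growth vs vehicle controls → % inhibition.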

Compound | growth inhibition [1] | growth inhibition [2] | growth inhibition [3] | growth inhibition [4] | growth inhibition [5] | growth inhibition [6]
C=C1C(=O)O[C@H]2[C@H]1[C@@H](OC(=O)C=C(C)C)CC1=C[C@@H](C[C@@]3(C)O[C@@H]23)OC1=O | -7.45% | -7.55% | 7.4% | 9.85% | -2.6% | 7.85%
N#CC(CCc1ccccc1[N+](=O)[O-])(CCc1ccccc1[N+](=O)[O-])C(N)=O | 19.3% | 5.55% | 24.4% | -18.4% | 16.6% | 39.1%
Cc1ccc(NC(=S)/N=C/c2c(O)[nH]c(=O)[nH]c2=O)c(C)c1 | -9.4% | -20.4% | -15.8% | -4.85% | -24.5% | 2.05%
O=C(O)C1CCCCN1C(=O)c1ccccc1 (stereo not given) | -26.6% | -8.4% | -12.2% | -0.05% | -21.2% | -15.5%
Cc1[nH]c(=O)[nH]c(=O)c1/C=C/C(=O)NC(CO)CS(=O)C(C)C (stereo not given) | 83.2% (active) | 63.5% | 95.4% (active) | 64.7% | 79.7% (active) | 85.7% (active)
c1ccc([Si]2(c3ccccc3)[Si](c3ccccc3)(c3ccccc3)[Si](c3ccccc3)(c3ccccc3)[Si]2(c2ccccc2)c2ccccc2)cc1 | 6% | -1.4% | -35% | -1.45% | -0.45% | 3.75%
CC(=O)N(C)c1cccc2cccc(S(=O)(=O)O)c12 | -18.2% | -19.1% | -17.1% | -59.2% | -2.05% | -15.3%
CCN(Cc1cccc(S(=O)(=O)O)c1)c1ccc(C(=C2C=CC(=[N+](CC)Cc3cccc(S(=O)(=O)O)c3)C=C2)c2ccc(O)cc2S(=O)(=O)O)cc1 | -115% | -127% | -71.2% | -110% | -136% | -137%
Cc1nc2c(=O)[nH]c(=O)[nH]c2[nH]c1=O | -20.4% | -12.2% | -24.6% | -50.5% | 2.55% | -16.4%
NC1CC(=O)N(Cc2ccccc2)C1=O (stereo not given) | 5.75% | -7.9% | -9.8% | -11.6% | -0.25% | 2.4%
COc1cc(CC(=O)c2ccc3c(c2)OCO3)cc(OC)c1OC | -9.95% | -5.15% | -8.95% | -15.5% | 4.75% | -25.3%
NC(=S)N/N=C(\Cc1nc2ccc(Cl)cc2[nH]c1=O)C(=O)Nc1ccc(Cl)cc1 | -17.9% | 2.35% | -23.9% | -10.2% | -15.4% | -9.05%
[Cl-].[Dy+3].[O-]/N=C(\c1ccccc1)c1ccccn1.[O-]/N=C(\c1ccccc1)c1ccccn1.[O-]/N=C(\c1ccccc1)c1ccccn1 | 27.4% | 13.3% | 20.2% | 12.2% | 19.4% | 25.1%
N#CC(=Nc1cc(Cl)cc(Cl)c1)C1=C(O)c2ccccc2C1=O | 5.75% | 0.6% | 30.1% | 14.1% | 35.9% | 11%
CC(C)(C)OC(=O)NC(CCC(=O)OCc1ccccc1)C(=O)NCCCO (stereo not given) | -11.8% | -35.3% | 8.4% | -9.35% | -15.7% | 9.8%
CC(C)(C)C(=O)C(C(c1ccccc1)N1CCOCC1)N1CCOCC1 (stereo not given) | 21.7% | -5.8% | -33.6% | -17% | 5.7% | -10.6%
CCOC(=O)C(NCc1cccc(C(F)(F)F)c1)(NC(=O)c1ccccc1)C(F)(F)F (stereo not given) | 12.2% | -0.95% | -1.95% | 17.9% | 8.4% | 25%
Cc1c(/C=N/NC(=O)c2ccc(Cl)cc2)c(=O)n(-c2ccccc2)n1C | -43% | -20.9% | -53.4% | -32.4% | -52% | -65.2%
COc1cc(OC)c(C(=O)c2ccccc2N)c(OC)c1 | -3.2% | -0.35% | -1.5% | 6.55% | -8.45% | 9.4%
CC1(C)C(=NNc2ccccc2)C(C)(C)C1=NNc1ccccc1 | 14.8% | 63% | 15.5% | 79.9% (active) | 96.2% (active) | 33%
